Source: PubChem BioAssay AID588795 (National Center for Advancing Translational Sciences (NCATS), 2011)
In all, about 390,000 compounds went through this assay and about 1,400 (0.36%) were called active. About 2% were inconclusive and are not listed. Only a selection was taken, and actives are over-represented in it overall. Unmarked numbers belong to inactive results. Calls come from the whole dose curve; as a rule, active = well fitted inhibition curve with a large enough effect; inconclusive = small, poorly fitted or top-dose-only effect; inactive = no such curve, though single readings can be large or run the other way.
% is set by controls: 0 for no effect and ±100 for the full control effect; potency is the fitted concentration of half-maximal effect.
Note: nearly all actives have a fitted effect of over 65% in size.

What follows are molecules tested against Flap endonuclease 1 (Homo sapiens) (UniProt P39748) (assay: qHTS Assay for the Inhibitors of Human Flap endonuclease 1 (FEN1).). Conditions: Recombinant FEN1 flap cleavage, fluorescence, 15 min; series mostly up to 114 µM; activity change, negative = inhibition: at the top concentration.
Flap endonuclease 1 (Homo sapiens), sequence (P39748 whole entry, looked up): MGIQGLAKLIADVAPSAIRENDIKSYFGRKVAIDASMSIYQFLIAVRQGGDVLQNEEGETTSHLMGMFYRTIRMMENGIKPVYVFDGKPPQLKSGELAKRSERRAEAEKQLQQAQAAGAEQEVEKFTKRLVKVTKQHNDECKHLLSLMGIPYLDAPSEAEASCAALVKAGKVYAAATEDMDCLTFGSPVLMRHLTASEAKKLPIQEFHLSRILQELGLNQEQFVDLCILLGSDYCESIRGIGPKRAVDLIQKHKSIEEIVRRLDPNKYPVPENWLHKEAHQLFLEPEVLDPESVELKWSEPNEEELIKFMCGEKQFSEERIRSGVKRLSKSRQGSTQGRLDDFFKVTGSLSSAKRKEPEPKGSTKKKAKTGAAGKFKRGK
In short: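 Compounds are tested as a concentration series against 10 nM FEN1; after a 15 min room-temperature preincubation, 50 nM substrate starts cleavage, with plate reads at 0 and 15 min. Normalized responses are fitted by a Hill equation.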
O=C(c1ccc2c(=O)n(Cc3ccco3)c(=S)[nH]c2c1)N1CCCC1 was tested, and the “activity change, negative = inhibition” value was 5.1%. O=C(C1COc2ccccc2O1)N(Cc1cccnc1)c1nc2c(F)cc(F)cc2s1 (centres undefined) was tested, and the “activity change, negative = inhibition” value was -15%. With O=C(O)c1c(Br)c(Br)c(Br)c(Br)c1C1c2ccc(O)cc2Oc2cc(O)ccc21 the Potency was 3.98 µM (active). For CCOc1ccccc1N(CC)C(=O)Nc1cn(C)c(=O)c2ccccc12, the “activity change, negative = inhibition” value was -6.42%. With COc1ccccc1NC(=O)CSc1oc(-c2ccco2)nc1S(=O)(=O)c1ccc(Br)cc1 the “activity change, negative = inhibition” value was -7.55%. In the case of Cc1ccc(S(=O)(=O)N2CCN(c3nc(-n4cnc5ccccc54)nc4ccccc34)CC2)cc1, the Potency is reported as “inactive”. In the case of Cc1nc(/N=C(\N)NC(=O)NC2CCCCC2)nc2ccccc12, the “activity change, negative = inhibition” value is reported as -21.2%. With CCN(CC)C(=O)CSC(Nc1cccc(F)c1)=C(C#N)C#N the “activity change, negative = inhibition” value was -0.693%. CCOC(=O)c1c(C)[nH]c(CCC(=O)NCCCN2CCN(c3cccc(Cl)c3)CC2)c1C was tested, and the “activity change, negative = inhibition” value was -10.7%. For Cc1c(CCO)sc[n+]1CC(=O)c1ccc2ccccc2c1, the “activity change, negative = inhibition” value was -4.18%. For O=C(NCc1ccccc1)c1cc(-c2cccc(Cl)c2)on1, the “activity change, negative = inhibition” value was 4.6%. For O=C1C[C@H]2C=CCc3cccc(c32)CN1Cc1ccccc1, the “activity change, negative = inhibition” value was -2.58%. For CCOC(=O)C1CCN(C(c2ccc(F)cc2)c2sc3nc(-c4ccco4)nn3c2O)CC1 (centres undefined), the “activity change, negative = inhibition” value was 19.6%. For Cn1cccc1/C=C1\SC(=S)N(NC(=O)c2ccc(Cl)cc2)C1=O, the “activity change, negative = inhibition” value was 3.67%. Cc1cccc(Oc2c([N+](=O)[O-])c(=O)n(C)c3ccccc23)c1 was tested, and the Potency was 20 µM (active). O=C(Nc1ccccc1C(F)(F)F)c1nc(S(=O)(=O)Cc2ccccc2F)ncc1Cl was tested, and the “activity change, negative = inhibition” value was -25%. With c1ccc2cc3c(NCCN4CCOCC4)ccnc3cc2c1 the Potency was 17.8 µM (active). With Cc1sc2nc(CSCC(=O)NC3CCCCC3)[nH]c(=O)c2c1C the “activity change, negative = inhibition” value was -2.42%. In the case of CC1(OC(=O)CCc2ccccc2)C(=O)C=C2C=C(c3ccc(C#N)cc3)N(CCc3ccccn3)C=C2C1=O (centres undefined), the “activity change, negative = inhibition” value is reported as 6.95%. In the case of Cc1ccc(NC(=O)CN2C(=O)C(c3ccc(F)cc3)=NC23CCCCCC3)c(C)c1, the Potency is reported as 89.1 µM (active). With C=COC(=O)N1CCN(/[N+]([O-])=N/Oc2ccc([N+](=O)[O-])cc2[N+](=O)[O-])CC1 the “activity change, negative = inhibition” value was -25.1%. For O=S(=O)(Nc1cccc2cccnc12)c1cccc2cccnc12, the “activity change, negative = inhibition” value was 2.67%. In the case of COc1ccc(CCn2c3c(c(=O)[nH]c2=S)CN(C(C)C)CN3)cc1OC, the “activity change, negative = inhibition” value is reported as 1.65%. For CCN1/C(=C/c2ccc3ccc(C)cc3[n+]2CC)Sc2ccccc21, the Potency was 50.1 µM (active). In the case of O=C(NCc1ccccc1)C(=O)NCC(c1ccco1)S(=O)(=O)c1ccc(Cl)cc1 (centres undefined), the “activity change, negative = inhibition” value is reported as 15.8%. For Cn1nnc2c(N3CCN(c4ccccc4)CC3)ncnc21, the “activity change, negative = inhibition” value was -13.6%. With CCOC(=O)c1sc2nc(CSCC(=O)OCc3ccc(C(=O)OC)o3)[nH]c(=O)c2c1C the “activity change, negative = inhibition” value was -1.9%. COC(=O)CCCC1=CC2=CC(=O)C(C)(OC(=O)c3cccs3)C(=O)C2=CN1c1cccc(C#N)c1 (centres undefined) was tested, and the “activity change, negative = inhibition” value was -1.74%. CN(CCC#N)c1ccc(C=O)cc1 was tested, and the “activity change, negative = inhibition” value was 19.2%. For S=c1[nH]nc(-c2cc(-c3ccccc3)n[nH]2)n1/N=C/c1c2ccccc2cc2ccccc12, the Potency was 39.8 µM (active). COc1cc(C(=O)Nc2ccc(-n3c(C)nc4ccccc4c3=O)cc2)cc(OC)c1OC was tested, and the “activity change, negative = inhibition” value was -0.707%. Cc1cccc(-c2nnc(SC(C)C(=O)Nc3ccccc3)n2C)c1 (centres undefined) was tested, and the “activity change, negative = inhibition” value was -6.04%. Cc1ccc(NC2=C(c3ccc(C(F)(F)F)cc3)C(=O)c3ccccc32)cc1F was tested, and the “activity change, negative = inhibition” value was 11%. In the case of CC(=O)Nc1cccc(C(=O)OCC(=O)c2ccc3c(c2)OCO3)c1, the “activity change, negative = inhibition” value is reported as 1.33%.
